Each structure is given as a SMILES string. The panel holds about 83,000 compounds, 20% with a hit somewhere; the sample as a whole holds those more often.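 Single-concentration screen, 48 h exposure, 96-well plates. Endpoint: percent growth. Below 10 = active.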 Values without a mark were called inactive. Calls of active or inactive are those of the source.

Some test systems named below: K-562 leukemia; MALME-3M melanoma; MDA-MB-231 breast; RXF 393 renal; SF-268 CNS; SF-295 CNS; SF-539 CNS; UACC-257 melanoma; M14 melanoma; HCT-15 colon; HT29 colon; SNB-75 CNS; SNB-19 CNS; U251 CNS; PC-3 prostate; UACC-62 melanoma; LOX IMVI melanoma; SK-MEL-28 melanoma; SK-MEL-2 melanoma; SK-MEL-5 melanoma.
Common to all, as to test: NCI-60 one-dose screen, 48 h (100 = growth as untreated, 0 = no growth, -100 = all killed)
Common to all, as to details: 10 µM unless noted

`CCC[C@H](N[C@@H](C)C(=O)N1[C@H](C(=O)O)C[C@@H]2CCCC[C@@H]21)C(=O)OCC`: the growth in the assay with K-562 leukemia was 116%; in the assay on MALME-3M melanoma, 94.2%; in the assay on MDA-MB-231 breast, 90.4%; in the assay on RXF 393 renal it was 114%; in the assay with SF-268 CNS, 105%; in the assay on SF-295 CNS it was 111%. Further, the growth in the assay with SF-539 CNS was 91.4%; in the assay on UACC-257 melanoma it was 97.9%; with M14 melanoma, 113%; in the assay with HCT-15 colon it was 99.3%; with HT29 colon, 100%; with SNB-75 CNS it was 112%. Further, the growth in the assay with SNB-19 CNS is 104%; in the assay on U251 CNS it was 93.6%; with PC-3 prostate it was 91.8%; in the assay on UACC-62 melanoma, 104%; in the assay on LOX IMVI melanoma, 89.8%; in the assay with SK-MEL-28 melanoma, 123%. Also, the growth in the assay with SK-MEL-2 melanoma was 112%.
Take `N=c1ccn2c(n1)O[C@@H]1[C@@H](O)[C@H](CO)O[C@@H]12`: the growth was 67.1% in the assay on K-562 leukemia; 59.1% in the assay with MALME-3M melanoma; 91.7% in the assay on MDA-MB-231 breast; 96.4% with RXF 393 renal; 65.8% with SF-268 CNS; 88.7% in the assay on SF-295 CNS. Also, the growth is 98.4% with SF-539 CNS; 70.3% in the assay with UACC-257 melanoma; -1.79% (active) in the assay on M14 melanoma; 64.4% in the assay with HCT-15 colon; 54.2% in the assay on HT29 colon; 82.8% in the assay on SNB-75 CNS. The growth in the assay with SNB-19 CNS is 64.8%; in the assay with U251 CNS, 52.2%; with PC-3 prostate it was 57.9%; in the assay with UACC-62 melanoma, 81.2%; in the assay with LOX IMVI melanoma, 67.9%; with SK-MEL-28 melanoma, 69.9%. Further, the growth in the assay on SK-MEL-2 melanoma is 82.7%.
As to `CCCCCCCCCCC[C@@H](C[C@H]1OC(=O)[C@H]1CCCCCC)OC(=O)[C@@H](CC(C)C)NC=O`, the growth in the assay with K-562 leukemia was 45.2%; in the assay with MALME-3M melanoma, 89.4%; with MDA-MB-231 breast, 60.9%; with RXF 393 renal, 44.1%; in the assay with SF-268 CNS it was 65.2%; in the assay on SF-295 CNS, 24.7%. Moreover, the growth is 63.1% in the assay with SF-539 CNS; 99.6% in the assay on UACC-257 melanoma; 62.6% with M14 melanoma; 34.8% in the assay with HCT-15 colon; 38.4% with HT29 colon; 82.4% with SNB-75 CNS. The growth in the assay with SNB-19 CNS is 55.6%; in the assay with U251 CNS, 63%; in the assay on PC-3 prostate, 50.4%; with UACC-62 melanoma it was 77.3%; with LOX IMVI melanoma, 14.1%; in the assay on SK-MEL-28 melanoma it was 111%. For the same compound, the growth with SK-MEL-2 melanoma is 55.9%.
Regarding `Cc1c(N(C)CS(=O)(=O)O)c(=O)n(-c2ccccc2)n1C`, the growth in the assay with K-562 leukemia is 102%; in the assay with MALME-3M melanoma, 94.1%; in the assay with MDA-MB-231 breast, 107%; with RXF 393 renal, 115%; in the assay on SF-268 CNS, 115%; in the assay on SF-295 CNS it was 98.9%. The growth is 106% in the assay with SF-539 CNS; 108% in the assay with UACC-257 melanoma; 103% with M14 melanoma; 103% in the assay on HCT-15 colon; 97.7% in the assay with HT29 colon; 111% in the assay with SNB-75 CNS. The growth in the assay with SNB-19 CNS was 101%; in the assay on U251 CNS, 100%; in the assay with PC-3 prostate it was 94.8%; in the assay with UACC-62 melanoma it was 96.9%; in the assay with LOX IMVI melanoma it was 104%; with SK-MEL-28 melanoma, 108%. The growth in the assay on SK-MEL-2 melanoma is 106%.
`Cc1ccccc1-c1cc(Cc2ccccc2O)c(=O)[nH]n1`: the growth is 91.7% in the assay on K-562 leukemia; 151% with MALME-3M melanoma; 90.7% in the assay on MDA-MB-231 breast; 140% in the assay with RXF 393 renal; 85.1% with SF-268 CNS; 113% in the assay with SF-295 CNS. Further, the growth in the assay on SF-539 CNS was 107%; with UACC-257 melanoma, 122%; in the assay on M14 melanoma, 120%; in the assay with HCT-15 colon it was 107%; with HT29 colon, 139%; in the assay on SNB-75 CNS, 106%. Further, the growth in the assay with SNB-19 CNS was 123%; with U251 CNS, 103%; in the assay with SK-MEL-5 melanoma, 94.8%; in the assay on UACC-62 melanoma, 95.3%; with LOX IMVI melanoma, 100%; in the assay with SK-MEL-28 melanoma, 131%.
As for `COc1cc(C2CC(=O)Nc3c2cc(Br)c2ccccc32)cc(Br)c1OC` (stereo unspecified), the growth was 20.2% with K-562 leukemia; 39.9% with MALME-3M melanoma; 28% with MDA-MB-231 breast; 35.8% in the assay with RXF 393 renal; 55.4% in the assay with SF-268 CNS; -31.3% (active) with SF-295 CNS. Also, the growth with SF-539 CNS is 74.4%; in the assay on UACC-257 melanoma it was 73.4%; in the assay on M14 melanoma, 48.2%; in the assay on HCT-15 colon it was 39.6%; in the assay on HT29 colon it was 6.78% (active); with SNB-75 CNS, -42.7% (active). The growth in the assay on SNB-19 CNS is 60.7%; in the assay on U251 CNS, 17.2%; with PC-3 prostate it was 39%; with UACC-62 melanoma, 51.7%; with LOX IMVI melanoma, 28.3%; with SK-MEL-28 melanoma, 73%. The growth in the assay on SK-MEL-2 melanoma was 58.7%.
In the case of `CCCCC1Nc2nc(SC)n(C)c(=O)c2CN(Cc2ccccc2)C1=O` (stereo unspecified), the growth is 141% in the assay with K-562 leukemia; 132% with MALME-3M melanoma; 94.5% in the assay on MDA-MB-231 breast; 77.2% in the assay with RXF 393 renal; 100% in the assay on SF-268 CNS; 94.9% in the assay with SF-295 CNS. Further, the growth with SF-539 CNS was 85.2%; in the assay with UACC-257 melanoma it was 90.1%; in the assay with M14 melanoma, 89.8%; in the assay on HCT-15 colon, 81.9%; in the assay on HT29 colon it was 105%; in the assay with SNB-75 CNS, 86%. Further, the growth in the assay with SNB-19 CNS was 93.7%; in the assay with U251 CNS it was 92.2%; in the assay on SK-MEL-5 melanoma, 96.4%; in the assay on UACC-62 melanoma, 85.9%; in the assay with LOX IMVI melanoma, 88.6%; in the assay on SK-MEL-28 melanoma, 122%. In addition, the growth in the assay on SK-MEL-2 melanoma is 90%.
In the case of `COc1ccccc1[C@H]1c2[nH]c3ccccc3c2C[C@H]2C(=O)N(CCCCCCC(=O)NO)CC(=O)N12`, the growth is 11.3% in the assay on K-562 leukemia; -1.09% (active) in the assay on MALME-3M melanoma; 66% in the assay on MDA-MB-231 breast; 65.5% in the assay with RXF 393 renal; 94.3% in the assay with SF-268 CNS; 71.9% in the assay on SF-295 CNS. The growth with SF-539 CNS is 40.2%; in the assay on UACC-257 melanoma, 26.5%; in the assay with M14 melanoma, 36.3%; in the assay with HCT-15 colon, 87.1%; in the assay with HT29 colon, 23.4%; in the assay on SNB-75 CNS it was -6.11% (active). Also, the growth is 67.3% in the assay with SNB-19 CNS; 46.6% in the assay on U251 CNS; 26.6% in the assay on SK-MEL-5 melanoma; 23.7% with UACC-62 melanoma; 32.7% in the assay on LOX IMVI melanoma; 18.6% in the assay with SK-MEL-28 melanoma. In the assay with SK-MEL-2 melanoma, the growth was 59.5%.

Source of the values: PubChem BioAssay (NCI).
